The source made the active and inactive calls. The calls were made as follows: active = hit-call score of the fitted dose curve at least 0.9, where 1 is the maximum; inactive = score below 0.9.
Key:
[1] = ATG_ISRE_CIS: Attagene CIS-FACTORIAL HepG2 Assay for human Interferon Regulatory Factor 1 (IRF1) binding to an Interferon-Stimulated Response Element (ISRE) (AID 2282948); settings: HepG2 ISRE cis-reporter (Attagene), mRNA transcription readout; actives raise or lower the signal
Method in brief: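 Signal reflects induction or loss of ISRE-linked reporter mRNA in transiently transfected HepG2 cells after a 24 h treatment, detected by fluorescent RT-PCR fragments on capillary electrophoresis and normalised to DMSO.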

[2] = ATG_M_32_CIS: Attagene CIS-FACTORIAL HepG2 Assay for M32 Transcription Factor (Internal Marker) (AID 2282949); settings: HepG2 Attagene cis-factorial M32 reporter, mRNA; actives raise or lower the signal;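 also: background control marker of the multiplexed CIS panel rather than a real target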
Method in brief: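 Transient MRTU transfection of HepG2; 24 h compound treatment; TriZol RNA, oligo(dT) RT, reporter PCR, 6-FAM primer extension, HpaI cut, CE. Gain/loss of signal vs DMSO.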

[3] = ATG_M_06_CIS: Attagene CIS-FACTORIAL HepG2 Assay for M06 Transcription Factor (Internal Marker) (AID 2282950); settings: HepG2 Attagene CIS-FACTORIAL M06 internal marker reporter; actives raise or lower the signal
Method in brief: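 HepG2 cells transiently transfected with cis-regulated multiple reporter transcription units were exposed to chemical for 24 h; reporter mRNA was quantified by RT-PCR, 6-FAM primer labelling, HpaI digestion and capillary electrophoresis, fitted bidirectionally against DMSO.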

[4] = molecular target: Hypoxia-inducible factor 1-alpha (Homo sapiens) (UniProt Q16665); test: ATG_HIF1a_CIS: Attagene CIS-FACTORIAL HepG2 Assay for human Hypoxia Inducible Factor 1 (HIF1A) (AID 2282951); settings: HepG2 Attagene cis-factorial HIF1a reporter transcription; actives raise or lower the signal
Hypoxia-inducible factor 1-alpha (Homo sapiens), sequence (Q16665 whole entry, looked up): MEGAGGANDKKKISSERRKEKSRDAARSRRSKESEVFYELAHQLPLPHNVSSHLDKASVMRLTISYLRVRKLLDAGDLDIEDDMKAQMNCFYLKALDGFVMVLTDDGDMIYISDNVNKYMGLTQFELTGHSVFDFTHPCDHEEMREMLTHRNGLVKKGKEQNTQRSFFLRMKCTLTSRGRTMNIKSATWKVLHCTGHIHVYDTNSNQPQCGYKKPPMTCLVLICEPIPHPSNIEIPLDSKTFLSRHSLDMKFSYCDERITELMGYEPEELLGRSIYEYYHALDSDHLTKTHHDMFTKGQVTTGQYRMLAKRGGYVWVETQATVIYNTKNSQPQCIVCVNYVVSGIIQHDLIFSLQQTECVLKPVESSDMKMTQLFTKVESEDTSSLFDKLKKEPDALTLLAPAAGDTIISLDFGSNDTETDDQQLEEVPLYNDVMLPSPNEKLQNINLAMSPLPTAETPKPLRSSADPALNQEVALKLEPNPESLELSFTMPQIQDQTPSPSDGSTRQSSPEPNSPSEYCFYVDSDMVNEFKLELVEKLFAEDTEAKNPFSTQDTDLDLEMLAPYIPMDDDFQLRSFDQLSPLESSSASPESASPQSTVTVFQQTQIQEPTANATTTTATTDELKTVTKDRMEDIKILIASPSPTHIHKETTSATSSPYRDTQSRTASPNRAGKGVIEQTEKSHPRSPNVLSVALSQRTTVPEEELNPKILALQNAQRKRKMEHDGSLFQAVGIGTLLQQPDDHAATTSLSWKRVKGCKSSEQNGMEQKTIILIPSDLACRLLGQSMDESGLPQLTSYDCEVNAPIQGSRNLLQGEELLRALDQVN
Method in brief: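 Dosed 24 h, transfected HepG2 cells yielded total RNA whose reporter transcripts were RT-PCR-amplified and sized by capillary electrophoresis using fluorescent labelling; DMSO defined baseline, with gain and loss of signal both fitted.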

[5] = molecular target: Hepatocyte nuclear factor 6 (Homo sapiens) (UniProt Q9UBC0); test: ATG_HNF6_CIS: Attagene CIS-FACTORIAL HepG2 Assay for human Hepatocyte Nuclear Factor 6 (HNF6) (AID 2282952); settings: HepG2 Attagene cis-factorial HNF6 reporter transcription; actives raise or lower the signal
Hepatocyte nuclear factor 6 (Homo sapiens), sequence (Q9UBC0 whole entry, looked up): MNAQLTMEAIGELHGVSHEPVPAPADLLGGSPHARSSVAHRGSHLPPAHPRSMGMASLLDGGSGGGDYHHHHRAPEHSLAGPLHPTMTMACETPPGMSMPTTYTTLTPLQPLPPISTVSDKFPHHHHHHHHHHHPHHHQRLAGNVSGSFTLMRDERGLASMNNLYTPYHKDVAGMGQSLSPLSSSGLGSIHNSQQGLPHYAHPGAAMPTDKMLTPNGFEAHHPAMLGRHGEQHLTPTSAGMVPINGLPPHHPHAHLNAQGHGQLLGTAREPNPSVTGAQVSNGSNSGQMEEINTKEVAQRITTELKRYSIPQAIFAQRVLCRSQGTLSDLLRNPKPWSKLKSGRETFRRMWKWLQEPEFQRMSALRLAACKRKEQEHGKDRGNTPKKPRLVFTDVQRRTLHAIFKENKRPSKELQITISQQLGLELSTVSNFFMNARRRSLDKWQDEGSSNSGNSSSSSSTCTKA
Method in brief: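 Endogenous factor activity read in transiently transfected HepG2 via promoter-regulated reporter transcripts. RNA harvested 24 h post-dosing, reverse-transcribed, PCR-amplified, FAM-labelled, HpaI-digested and resolved by capillary electrophoresis; fitted in both directions against DMSO.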

[6] = molecular target: Heat shock factor protein 1 (Homo sapiens) (UniProt Q00613); test: ATG_HSE_CIS: Attagene CIS-FACTORIAL HepG2 Assay for human Heat Shock Transcription Factor 1 (HSE) (AID 2282953); settings: HepG2 HSE cis-reporter, Attagene RNA transcription; actives raise or lower the signal
Heat shock factor protein 1 (Homo sapiens), sequence (Q00613 whole entry, looked up): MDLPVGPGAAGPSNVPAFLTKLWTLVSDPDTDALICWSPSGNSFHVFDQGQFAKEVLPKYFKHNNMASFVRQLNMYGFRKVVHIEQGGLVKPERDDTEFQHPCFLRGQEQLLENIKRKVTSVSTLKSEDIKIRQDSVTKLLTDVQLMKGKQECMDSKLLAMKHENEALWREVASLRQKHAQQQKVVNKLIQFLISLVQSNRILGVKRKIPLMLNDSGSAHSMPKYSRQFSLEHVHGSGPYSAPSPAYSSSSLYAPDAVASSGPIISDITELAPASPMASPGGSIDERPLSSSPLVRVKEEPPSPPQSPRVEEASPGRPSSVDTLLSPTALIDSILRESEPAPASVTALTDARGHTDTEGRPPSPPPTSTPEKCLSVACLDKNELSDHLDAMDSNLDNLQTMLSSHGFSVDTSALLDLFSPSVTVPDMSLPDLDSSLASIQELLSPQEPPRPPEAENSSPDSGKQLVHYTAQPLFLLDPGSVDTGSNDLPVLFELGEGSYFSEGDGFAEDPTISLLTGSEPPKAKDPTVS
Method in brief: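 HepG2 cells transiently transfected with multiple reporter transcription units under cis-regulatory promoter control, measuring endogenous transcription factor activity. After 24 h chemical exposure, reporter mRNA quantified by RT-PCR, fluorescent labelling, HpaI digestion and capillary electrophoresis; bidirectional fit versus DMSO.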

[7] = ATG_MRE_CIS: Attagene CIS-FACTORIAL HepG2 Assay for human Metal Responsive Element (MRE) (AID 2282954); settings: HepG2 MRE cis-reporter transcription, Attagene multiplex; actives raise or lower the signal
Method in brief: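 Multiplexed cis-reporter assay in human HepG2 liver cells, 24 h incubation with test chemical. Reporter transcripts measured by RT-PCR and capillary electrophoresis; values from bidirectional curve fitting versus DMSO.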

[8] = ATG_PBREM_CIS: Attagene CIS-FACTORIAL HepG2 Assay for human Phenobarbital-responsive Enhancer Module (PBREM) (AID 2282955); settings: HepG2 PBREM cis-reporter, Attagene multiplexed transcription; actives raise or lower the signal
Method in brief: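 Transfected liver-derived HepG2 cells exposed 24 h; PBREM reporter transcript quantified via RT-PCR and capillary electrophoresis, with activity in either direction referenced to DMSO.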

[9] = molecular target: Paired box protein Pax-6 (Homo sapiens) (UniProt P26367); test: ATG_Pax6_CIS: Attagene CIS-FACTORIAL HepG2 Assay for human Paired Box 6 (PAX6) (AID 2282956); settings: HepG2 CIS-FACTORIAL PAX6 reporter transcription, RNA readout; actives raise or lower the signal
Paired box protein Pax-6 (Homo sapiens), sequence (P26367 whole entry, looked up): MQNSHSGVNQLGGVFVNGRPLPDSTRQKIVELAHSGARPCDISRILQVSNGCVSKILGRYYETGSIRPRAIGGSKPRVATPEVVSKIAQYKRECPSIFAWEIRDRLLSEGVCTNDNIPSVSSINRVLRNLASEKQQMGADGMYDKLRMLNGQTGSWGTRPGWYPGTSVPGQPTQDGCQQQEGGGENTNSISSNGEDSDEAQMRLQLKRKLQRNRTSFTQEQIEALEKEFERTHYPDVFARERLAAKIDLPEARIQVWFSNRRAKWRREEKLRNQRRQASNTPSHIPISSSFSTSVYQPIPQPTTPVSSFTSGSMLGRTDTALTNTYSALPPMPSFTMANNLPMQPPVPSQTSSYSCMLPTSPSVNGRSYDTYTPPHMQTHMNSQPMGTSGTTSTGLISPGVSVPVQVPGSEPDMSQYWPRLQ
Method in brief: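 Values derive from bidirectional curve fitting of reporter mRNA signal relative to DMSO. HepG2 cells bearing transfected cis-regulated MRTUs were exposed for 24 h; transcripts were read by RT-PCR and capillary electrophoresis.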

[10] = ATG_PXRE_CIS: Attagene CIS-FACTORIAL HepG2 Assay for human Pregnane X Receptor Element (PXRE) (AID 2282957); settings: HepG2 Attagene CIS-FACTORIAL PXRE reporter, mRNA; actives raise or lower the signal
Method in brief: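 Reporter transcripts under endogenous PXR-responsive cis-regulation quantified from total RNA of transfected HepG2 cells 24 h post-dosing, via RT-PCR with fluorescent primer extension and capillary electrophoresis. Gain or loss of signal fitted against DMSO baseline.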

[11] = ATG_PPRE_CIS: Attagene CIS-FACTORIAL HepG2 Assay for human Peroxisome Proliferator-activated Response Element (PPRE) (AID 2282958); settings: HepG2 PPRE cis-element reporter, Attagene transcription factor profiling; actives raise or lower the signal
Method in brief: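 Measured endpoint: PPRE-controlled reporter mRNA, detected by RT-PCR and capillary electrophoresis fluorescence, from transiently transfected HepG2 cells 24 h after dosing. Curves fitted in both directions using DMSO baseline.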

[12] = ATG_RORE_CIS: Attagene CIS-FACTORIAL HepG2 Assay for human RAR-related Orphan Receptor Element (RORE) (AID 2282959); settings: HepG2 Attagene cis-factorial RORE reporter, mRNA; actives raise or lower the signal
Method in brief: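 Transiently transfected HepG2 reporter cells were treated 24 h. Reporter transcripts were detected by RT-PCR and capillary electrophoresis, with bidirectional fitting against DMSO.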

[13] = ATG_Sox_CIS: Attagene CIS-FACTORIAL HepG2 Assay for human SRY-box transcription factor (SOX) (AID 2282960); settings: HepG2 Attagene cis-factorial SOX reporter, mRNA; actives raise or lower the signal
Method in brief: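 Gain- or loss-of-signal endpoint, fitted bidirectionally with DMSO as negative control. Based on reporter mRNA from transfected HepG2 cells harvested 24 h post-treatment and quantified via RT-PCR and capillary electrophoresis.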

[14] = molecular target: Transcription factor Sp1 (Homo sapiens) (UniProt P08047); test: ATG_Sp1_CIS: Attagene CIS-FACTORIAL HepG2 Assay for human Specificity Protein 1 (Sp1) (AID 2282961); settings: HepG2 Sp1 cis-reporter transcription, actives raise or lower the signal
Transcription factor Sp1 (Homo sapiens), sequence (P08047 whole entry, looked up, the tested form may be a part): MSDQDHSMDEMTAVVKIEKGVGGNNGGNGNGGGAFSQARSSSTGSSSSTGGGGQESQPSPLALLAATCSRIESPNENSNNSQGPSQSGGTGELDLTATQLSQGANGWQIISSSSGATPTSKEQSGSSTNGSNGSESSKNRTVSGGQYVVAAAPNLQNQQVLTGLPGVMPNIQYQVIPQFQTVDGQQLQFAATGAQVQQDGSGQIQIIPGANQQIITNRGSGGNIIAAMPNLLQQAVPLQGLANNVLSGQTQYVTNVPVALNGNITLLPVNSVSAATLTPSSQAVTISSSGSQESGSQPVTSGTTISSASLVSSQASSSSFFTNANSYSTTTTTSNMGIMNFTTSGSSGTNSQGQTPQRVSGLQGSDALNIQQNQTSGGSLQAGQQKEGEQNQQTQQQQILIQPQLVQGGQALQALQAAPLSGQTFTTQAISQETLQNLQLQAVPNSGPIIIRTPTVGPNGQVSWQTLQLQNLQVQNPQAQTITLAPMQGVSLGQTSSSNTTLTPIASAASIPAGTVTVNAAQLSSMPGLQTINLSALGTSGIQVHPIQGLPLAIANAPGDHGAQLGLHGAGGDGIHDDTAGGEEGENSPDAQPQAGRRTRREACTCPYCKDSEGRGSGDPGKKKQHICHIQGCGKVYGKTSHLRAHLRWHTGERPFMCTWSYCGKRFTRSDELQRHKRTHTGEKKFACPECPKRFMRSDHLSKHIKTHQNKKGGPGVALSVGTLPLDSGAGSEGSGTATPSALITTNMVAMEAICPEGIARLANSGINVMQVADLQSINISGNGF
Method in brief: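 Endpoint reflects endogenous Sp1 transcriptional activity, not an exogenous fusion protein: HepG2 cells with transfected cis-regulated reporters, 24 h dosing, RT-PCR/capillary electrophoresis mRNA read-out, DMSO-normalised bidirectional fit.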

[15] = ATG_SREBP_CIS: Attagene CIS-FACTORIAL HepG2 Assay for human Sterol Regulatory Element Binding (SREBP) (AID 2282962); settings: HepG2 Attagene cis-factorial SREBP reporter, mRNA; actives raise or lower the signal
Method in brief: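 Values derive from bidirectional curve fitting with DMSO as baseline. The underlying measurement is reporter mRNA from cis-element-regulated units in transiently transfected HepG2, quantified by RT-PCR and capillary electrophoresis after 24 h exposure.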

[16] = molecular target: Signal transducer and activator of transcription 3 (Homo sapiens) (UniProt P40763); test: ATG_STAT3_CIS: Attagene CIS-FACTORIAL HepG2 Assay for human Signal Transducer and Activator of Transcription 3 (STAT3) (AID 2282963); settings: HepG2, Attagene cis-factorial STAT3 reporter transcription; actives raise or lower the signal
Signal transducer and activator of transcription 3 (Homo sapiens), sequence (P40763 whole entry, looked up): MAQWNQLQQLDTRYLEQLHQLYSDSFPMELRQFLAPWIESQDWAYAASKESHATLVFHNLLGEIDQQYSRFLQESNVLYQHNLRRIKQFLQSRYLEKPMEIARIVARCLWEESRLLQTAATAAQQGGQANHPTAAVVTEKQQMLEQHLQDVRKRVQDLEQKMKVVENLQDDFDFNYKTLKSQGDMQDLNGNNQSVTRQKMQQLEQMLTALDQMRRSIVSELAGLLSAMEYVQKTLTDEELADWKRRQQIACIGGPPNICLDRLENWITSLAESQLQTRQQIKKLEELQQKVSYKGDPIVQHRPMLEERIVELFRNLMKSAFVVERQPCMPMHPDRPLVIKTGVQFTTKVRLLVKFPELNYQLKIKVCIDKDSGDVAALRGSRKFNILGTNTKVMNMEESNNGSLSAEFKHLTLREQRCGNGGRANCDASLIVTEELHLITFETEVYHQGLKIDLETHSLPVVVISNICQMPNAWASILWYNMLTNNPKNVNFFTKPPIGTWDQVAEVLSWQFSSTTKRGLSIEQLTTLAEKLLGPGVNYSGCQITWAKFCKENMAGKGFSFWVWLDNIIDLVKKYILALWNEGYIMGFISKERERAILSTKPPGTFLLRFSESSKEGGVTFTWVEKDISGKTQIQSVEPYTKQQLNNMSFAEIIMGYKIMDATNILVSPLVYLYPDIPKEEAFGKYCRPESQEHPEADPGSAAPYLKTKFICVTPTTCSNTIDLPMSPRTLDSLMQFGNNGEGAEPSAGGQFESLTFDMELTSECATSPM
Method in brief: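 Cis-factorial format: endogenous transcription factors in HepG2 drive transfected reporter units. After 24 h treatment, reporter RNA was reverse-transcribed, amplified, FAM-labelled and HpaI-digested before CE analysis; activity scored in both directions against DMSO.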

[17] = ATG_TA_CIS: Attagene CIS-FACTORIAL HepG2 Assay for human TA Basal Promoter (AID 2282964); settings: HepG2 Attagene CIS-factorial TA basal promoter reporter; actives raise or lower the signal
Method in brief: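 HepG2 cells transiently transfected with multiplexed cis-promoter reporter units, dosed 24 h. Reporter mRNA measured by RT-PCR, 6-FAM labelling, HpaI digestion and capillary electrophoresis; bidirectional fit versus DMSO baseline, serving as background control.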

[18] = ATG_TAL_CIS: Attagene CIS-FACTORIAL HepG2 Assay for human TAL Basal Promoter (AID 2282966); settings: HepG2 Attagene cis-factorial TAL promoter reporter; actives raise or lower the signal;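 also: background control endpoint measuring basal TAL promoter reporter mRNA not a specific factor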
Method in brief: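 Background-control endpoint: basal TAL promoter reporter transcripts in transiently transfected HepG2, measured 24 h after dosing. Read-out by RT-PCR with fluorescent primer extension and capillary electrophoresis; gain or loss of signal fitted relative to DMSO.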

[19] = ATG_TGFb_CIS: Attagene CIS-FACTORIAL HepG2 Assay for human Transforming Growth Factor (TGF) (AID 2282967); settings: HepG2 Attagene CIS TGFb reporter, mRNA transcription; actives raise or lower the signal
Method in brief: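 HepG2 cells transiently transfected with cis-promoter-driven multiplexed reporter units; 24 h compound exposure. Reporter mRNA measured by RT-PCR, 6-FAM labeling, HpaI digestion and capillary electrophoresis; bidirectional fit versus DMSO baseline.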

[20] = ATG_TCF_b_cat_CIS: Attagene CIS-FACTORIAL HepG2 Assay for human T-Cell-Factor with beta-catenin (TCF/b-cat) (AID 2282965); settings: HepG2 TCF/beta-catenin cis-reporter transcription, actives raise or lower the signal
Method in brief: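 Endogenous transcription factor activity is captured through cis-promoter reporter constructs transiently introduced into human HepG2 liver cells. Induced reporter mRNA is measured after 24 h and fitted bidirectionally relative to DMSO.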

Measured: AC50

O=C(O)c1cc(I)cc(I)c1I
active: [10] 30.3 µM | [11] 27.8 µM
not listed: [20]
inactive: all other assays above

CC(C)(c1ccc(O)c(-c2ccccc2)c1)c1ccc(O)c(-c2ccccc2)c1
active: [7] 2.93 µM | [10] 0.965 µM
inactive: all other assays above

N#Cc1ccccc1Cl
active: [10] 26.4 µM
not listed: [8] | [19]
inactive: all other assays above

CCOc1cc(C=O)ccc1O
not listed: [9] | [11]
inactive: all other assays above

O=S1(=O)OC(c2cc(Br)c(O)c(Br)c2)(c2cc(Br)c(O)c(Br)c2)c2ccccc21
active: [10] 24.5 µM | [11] 57.4 µM | [12] 93 µM | [20] 121 µM
not listed: [9] | [14]
inactive: all other assays above

Cc1ccccc1OP(=O)(Oc1ccccc1)Oc1ccccc1
active: [1] 7.35 µM | [7] 59.8 µM | [10] 0.236 µM | [15] 7.9 µM
not listed: [9] | [14]
inactive: all other assays above

Nc1ncn[nH]1
not listed: [11]
inactive: all other assays above

O=C=Nc1ccc(Cl)cc1
not listed: [11]
inactive: all other assays above

CCCCC(CC)COC(=O)Cl (centres undefined)
not listed: [11] | [12] | [17]
inactive: all other assays above

CCNc1nc(NCC)nc(SC)n1
active: [10] 27.9 µM
not listed: [11] | [18]
inactive: all other assays above

Nc1ccc(Br)cc1
not listed: [11]
inactive: all other assays above

C=CCN=C=S
not listed: [11] | [17]
inactive: all other assays above

CC(C)C(C)(N)C#N (centres undefined)
active: [10] 26 µM
not listed: [11]
inactive: all other assays above

C1CN2CCN1CC2
active: [4] 50.5 µM
not listed: [11]
inactive: all other assays above

From PubChem BioAssay (EPA / NIEHS)
